# Assay outcomes (PubChem)
# Mcl-1 Bim block = disrupts Bim peptide binding to human Mcl-1; actives 0.1% (n = 190,000); Bead-based flow cytometry, Bim peptide-Mcl-1 binding; AID 1009; Q07820; inhibition, % at 10 µM; in the data active = inhibition above about 40%;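 also: 0% = no compound tracer wells and 100% = peptide blocker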
# Target sequence (Q07820 whole entry, looked up): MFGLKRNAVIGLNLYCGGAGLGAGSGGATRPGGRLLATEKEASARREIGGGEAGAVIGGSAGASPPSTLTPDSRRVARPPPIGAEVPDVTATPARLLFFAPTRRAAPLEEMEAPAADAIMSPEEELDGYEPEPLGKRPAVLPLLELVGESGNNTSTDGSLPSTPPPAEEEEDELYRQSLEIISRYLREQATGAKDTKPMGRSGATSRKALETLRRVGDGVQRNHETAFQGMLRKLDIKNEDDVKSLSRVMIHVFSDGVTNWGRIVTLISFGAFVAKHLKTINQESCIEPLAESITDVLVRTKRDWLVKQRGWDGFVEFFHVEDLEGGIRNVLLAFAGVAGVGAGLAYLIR
# Mcl1-Bid inh = disrupts binding of human Mcl-1 to Bid peptide; TR-FRET Mcl-1/Bid-Dy647 peptide binding, 1536-well; Q07820; inhibition, % at 21.7 µM; actives 0.97% (n = 220,000);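 active = compounds that cut the binding signal by more than half at the single screening dose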;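 also: His-tagged Mcl-1 with europium anti-His antibody binding Bid BH3 peptide; 0% = Mcl-1 plus peptide wells and 100% = peptide-only wells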
# GLD-1 TGE inh = GLD-1-TGE RNA interaction inhibition (C. elegans). purified GLD-1 + fluorescein TGE RNA, fluorescence polarization. Q17339. inhibition, % at 5.96 µM. AID 2280. actives 0.44% (n = 320,000);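 active = percent inhibition above a per-plate cutoff, the plate mean of test compounds plus 3 SD, cut at about 30% in these data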;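 also: 0% = DMSO wells with GLD-1 and probe and 100% = wells lacking GLD-1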
# BCLXL inh = Bcl-xL (human) inhibition; Q07817; GST-Bcl-xL / FITC-Bim BH3 peptide fluorescence polarization; inhibition, % at 10.9 µM; actives 0.7% (n = 320,000);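 active = inhibition above the mean of all tested compounds plus 3 SD, cutoff set per campaign, cut at about 30% in these data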;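 also: 0% = DMSO wells and 100% = unlabeled Bim-BH3 peptide competitor; inhibitors lower millipolarization by displacing the labeled peptide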
# Target sequence (Q07817 whole entry, looked up): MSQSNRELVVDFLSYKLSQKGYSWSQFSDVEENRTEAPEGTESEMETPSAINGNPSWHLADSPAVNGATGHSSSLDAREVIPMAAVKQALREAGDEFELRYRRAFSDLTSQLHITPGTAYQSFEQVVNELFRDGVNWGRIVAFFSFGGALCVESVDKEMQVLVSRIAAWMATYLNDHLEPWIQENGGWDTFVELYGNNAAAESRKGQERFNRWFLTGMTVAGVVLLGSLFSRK
# Mcl1-Noxa inh = disrupts binding of human Mcl-1 to Noxa peptide | AID 1022 | Q07820 | TR-FRET Mcl-1/Noxa peptide binding, 2 h | actives 1.5% (n = 220,000) | inhibition, % at 21.7 µM;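 active = compounds that cut the protein-peptide binding signal by more than 50% relative to plate controls in a single-dose test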;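 also: His-tagged Mcl-1 with rhodamine Noxa BH3 peptide and terbium anti-His antibody; 0% = Mcl-1 plus Noxa peptide wells and 100% = peptide-only wells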
# MCL1-BIM inh = MCL1-BIM-BH3 interaction inhibition (human). Q07820. GST-MCL1 / FITC-Bim-BH3 fluorescence polarization. inhibition, % at 10.9 µM. actives 0.68% (n = 320,000);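 active = inhibition above the mean inhibition of all tested compounds plus 3 SD, set per campaign, cut at about 40% in these data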;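 also: 0% = DMSO wells and 100% = unlabeled Bim-BH3 peptide control; higher means more loss of mP so more displacement of Bim peptide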
# Bcl-xL conf = counter-screen for MCL1 inhibitors: confirmation of human Bcl-xL inhibitors | GST-Bcl-xL / FITC-Bim BH3 peptide FP binding | shares compounds with MCL1-BIM inh | actives 54% (n = 1,700) | inhibition, % at 10.9 µM;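 active = inhibition above a cutoff equal to the mean inhibition of all tested compounds plus 3 SD, cut at about 30% in these data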;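 also: 0% = DMSO wells and 100% = unlabeled Bim BH3 control peptide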
# MCL1 BIM confirm = MCL1-BIM-BH3 interaction inhibition, confirmation. GST-MCL1 / FITC-Bim-BH3 fluorescence polarization. shares compounds with MCL1-BIM inh. inhibition, % at 10.9 µM. actives 61% (n = 1,700);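 active = inhibition above the average of all tested compounds plus 3 SD, cut at about 40% in these data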;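 also: 0% = DMSO wells and 100% = unlabeled Bim-BH3 control peptide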
# * marks the source's active call; other numbers are inactive results; · = no result given; + = active, no number. Most compounds without a hit are left out; they make up all but 2.3% or so of the library.
SMILES,Mcl-1 Bim block,Mcl1-Bid inh,GLD-1 TGE inh,BCLXL inh,Mcl1-Noxa inh,MCL1-BIM inh,Bcl-xL conf,MCL1 BIM confirm
COCCCn1c(=O)/c(=C\c2ccccc2OC(F)F)s/c1=C(/C#N)C(=O)N1CCOCC1,0,-28,4,1,11,+,0,-1
CCOc1cc(C2C3=C(CC(C)(C)CC3=O)N(CCOC)C3=C2C(=O)CC(C)(C)C3)ccc1O,·,·,-5,3,·,4,·,·
CC1(c2ccc([N+](=O)[O-])cc2)NC(=O)N(CC(=O)Nc2cccnc2Cl)C1=O (stereo not drawn),·,·,-3,1,·,-2,·,·
COc1ccc(OC)c2nc3c(cc12)CCC3,·,·,32*,52*,·,53*,10,5
CN(C)Cc1c(O)ccc2cc(-c3nc4ccccc4n3C)c(=O)oc12,·,·,22,52*,·,64*,27,33
Cc1nc(SCC(=O)Nc2nc3ccccc3s2)c(C#N)c(C)c1C,-6,-35,1,-1,17,-9,·,·
CCC(=O)OC1(C)C(=O)C=C2C=C(C3CC3)OC=C2C1=O (stereo not drawn),·,·,39*,59*,·,63*,25,31
CN1CCc2c(sc(N)c2C(N)=O)C1,0,-69,7,60*,4,65*,22,7
COc1ccc(C2C=C(c3ccccc3)Nc3nc(NC(C)=O)nn32)cc1 (stereo not drawn),-4,-19,40*,58*,32,60*,59*,80*
Cc1cccc(C(=O)N=c2c(C#N)cc3c(=O)n4cccc(C)c4nc3n2Cc2ccco2)c1,0,0,21,43*,86*,64*,38*,32
CCOC(=O)c1cc(C#N)c(SCC(=O)c2cc(C#N)c(SC)nc2C)[nH]c1=O,0,-100,77*,103*,34,117*,21,18
O=C(CSc1nnc(-c2ccc(F)cc2)o1)N1CCCC1,·,·,3,-3,·,0,·,·
C/C(N)=C(/C#N)C(=O)CSc1nnc(NC(C)C)s1,0,-45,4,11,48,51*,26,78*
N#CCc1cnc2ccccc2n1,·,-17,60*,82*,3,76*,7,2
O=C(Nc1ccc(-c2nnn(CC(=O)N3CCN(C(=O)c4ccco4)CC3)n2)cc1)c1ccccc1F,-3,-14,4,1,9,4,·,·
O=C1CCCC(O)=C1N=Nc1cccc(C(=O)O)c1,0,-43,-7,15,57*,40*,11,35
CCCCCCCC(=O)Nc1cc(C(=O)NCCC)ccc1N1CCC2(CC1)CC(c1ccccc1)=NO2,·,·,-2,3,·,5,·,·
CCOc1cc(C(c2c(O)nc(SC)[nH]c2=O)c2c(O)nc(SC)[nH]c2=O)ccc1O,·,·,68*,84*,·,97*,65*,76*
CN(C)c1ncc(C2=C(Cl)C(=O)C(N3CCCC3)=C(Cl)C2=O)s1,85*,61*,16,57*,112*,91*,63*,85*
O=P(COCCCCCOCP(=O)(c1ccccc1)c1ccccc1)(c1ccccc1)c1ccccc1,1,-18,0,3,21,-2,·,·
CCNc1ccc(Br)cc(C(=O)/C=C/c2ccc3c(c2)OCO3)c1=O,11,-29,9,13,94*,47*,-26,-45
CNc1ccccc1C(=O)OCC(=O)N(CCOC)c1c(N)n(CC(C)C)c(=O)[nH]c1=O,·,·,6,4,·,2,·,·
Cn1ccc2cc3c(cc21)CCN3C(=O)Nc1cccnc1,·,·,-3,17,·,46*,39*,50*
COc1ccccc1C(=O)NC(=O)CSc1nncn1C(C)C,·,·,2,2,·,1,·,·
Cc1n[nH]c(C)c1N1C(=O)c2cccc3c(N4CCCCCC4)ccc(c23)C1=O,2,-81,+,+,-76,+,184*,+
SMILES,Mcl-1 Bim block,Mcl1-Bid inh,GLD-1 TGE inh,BCLXL inh,Mcl1-Noxa inh,MCL1-BIM inh,Bcl-xL conf,MCL1 BIM confirm
O=C(Nc1ccc(N2CCN(C(=O)c3ccccc3)CC2)cc1)c1ccc(Br)o1,0,-38,1,1,-3,-2,·,·
Clc1ccc(NCc2cccnc2)cc1,·,·,1,3,·,-3,·,·
CCCCC(=O)NCc1ccc2c(c1)cc(C)n2C,0,-66,14,12,-18,14,·,·
CCn1c(SCC(=O)c2ccc(O)c(O)c2)nnc1-c1ccccc1OC,1,-81,-6,10,8,45*,14,41*
CC(c1ccccn1)N(C)C(=O)c1ccc2nc(Cc3ccccc3F)oc2c1 (stereo not drawn),·,·,0,8,·,11,·,·
Cn1c(CNc2ccc(O)cc2)nc2ccccc21,·,·,92*,56*,·,66*,81*,82*
Cc1cc2c(cc1S(=O)(=O)CCC(=O)N(C)Cc1ccccc1)OCC(=O)N2,·,·,1,5,·,5,·,·
O=c1[nH]c2cc3c(cc2cc1CN(Cc1ccc2c(c1)OCO2)Cc1nnnn1CC1CCCO1)OCO3 (stereo not drawn),-2,-14,65*,70*,13,74*,10,7
COCCCn1nnnc1SCC(=O)Nc1nc2ccccc2s1,·,·,4,3,·,0,·,·
O=c1[nH]c(-c2ccc(F)cc2)nc2c1sc(=S)n2-c1ccccc1,-4,-6,-27,8,48,7,·,·
Oc1[nH]c2ccc(Br)cc2c1N=Nc1ccc(F)cc1,·,·,107*,183*,·,+,143*,198*
Cc1nn(CC(=O)Nc2ccc3c(c2)nc(CCN2CCCCC2)n3C)c(=O)c2ccccc12,-3,-20,3,1,20,3,·,·
COc1ccc(NC(=O)c2cc(-c3ccco3)nc3ccccc23)cc1,·,·,1,5,·,3,·,·
O=C(CSc1n[nH]c(-c2ccccc2Cl)n1)NCc1cccc(C(=O)O)c1,19,-4,-8,6,13,5,·,·
O=C(COc1ccccc1)NCC(=O)N/N=C/c1ccc(O)cc1O,·,-62,8,12,-38,16,·,·
O=C(NC(Cc1ccccc1)C(=O)O)/C(=C/c1ccco1)NC(=O)c1cccc(Br)c1 (stereo not drawn),2,-68,23,37*,11,51*,16,34
O=C(CSc1nc(=O)n2ccccc2n1)N1CCCCCC1,·,·,5,8,·,2,·,·
C[C@H](CO)N1C[C@H](C)[C@@H](CN(C)S(=O)(=O)c2cccs2)Oc2ccc(NS(=O)(=O)c3ccccc3)cc2CC1=O,·,·,5,·,·,·,·,·
O=C(O[C@@H]1OC2COC(=O)c3cc(O)c(O)c(O)c3-c3c(cc(O)c(O)c3O)C(=O)O[C@@H]([C@H]1O)[C@@H]2O)c1cc(O)c(O)c(O)c1,11,-29,16,62*,113*,91*,74*,87*
ClCc1nc2ccccc2n1Cc1ccccc1,·,·,57*,129*,·,160*,54*,79*
